# Measured values as given in PubChem BioAssay (Tox21).
# Several values for one entry are separate records, joined by “and”; a condition that tells them apart may be missing. Equal entries are not always repeated. Inconclusive results are not listed. Where a call stands in place of a potency, no number is given. Some structures have more than one record in an assay (separate samples or runs), and their calls can disagree. Activity calls are given as the source filed them. Calls come from the whole dose curve; as a rule, active = well fitted curve in the direction sought with a large enough effect in the repeat runs; inconclusive = weak or mixed curves; inactive = no such curve, though single readings can be large; an effect the other way counts as inactive or inconclusive.
# Assays:
# [1] = A CellTox Green Cytotoxicity Assay to monitor cytotoxicity in HEK293 cells - 32 hour (AID 1224881); note: nearly all actives have a fitted effect of over 40% in size; note: potency is the fitted concentration of half-maximal effect
# Method in brief: (§1)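 Each value comes from one timepoint of a single continuous run in which HEK293 cells with CellTox Green were exposed to compound for up to 40 h at 37 C, dye fluorescence rising with cell death.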
# [2] = A CellTox Green Cytotoxicity Assay to monitor cytotoxicity in HepG2 cells - 0 hour (AID 1224882); note: nearly all actives have a fitted effect of over 35% in size
# Method in brief: (§2)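 Continuous culture of HepG2 cells with a membrane-impermeant DNA dye; rising fluorescence marks dead cells. Compound exposure lasted up to 40 h at 37 C, with reads every 8 h from 0 h.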
# [3] = A CellTox Green Cytotoxicity Assay to monitor cytotoxicity in HepG2 cells - 32 hour (AID 1224883); note: nearly all actives have a fitted effect of over 50% in size; note: potency is the fitted concentration of half-maximal effect
# Method in brief: as §2
# [4] = qHTS RealTime-Glo MT Cell Viability Assay in HepG2 cells - 16 hour (AID 1224885); note: nearly all actives have a fitted effect of over 50% in size; note: potency is the fitted concentration of half-maximal effect
# Method in brief: (§3)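 Real-time, nonlytic viability: 600 HepG2 cells/well mixed with NanoLuc enzyme plus prosubstrate; 5 h settle, compound (DMSO) added by pintool; luminescence monitored over 40 h at 37 C.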
# [5] = qHTS RealTime-Glo MT Cell Viability Assay in HEK293 cells - 24 hour (AID 1224886); note: nearly all actives have a fitted effect of over 50% in size; note: potency is the fitted concentration of half-maximal effect; for activity change, negative = cytotoxicity: top concentration of the series differs between compounds
# Method in brief: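 Cells + reagent dispensed (600 cells/well, HEK293) → 5 h at 37 C/5% CO2 → 23 nL compound in DMSO pinned → 40 h at 37 C → luminescence read at 0, 8, 16, 24, 32, 40 h.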
# [6] = qHTS RealTime-Glo MT Cell Viability Assay in HEK293 cells - 8 hour (AID 1224887); note: nearly all actives have a fitted effect of over 50% in size; note: potency is the fitted concentration of half-maximal effect; for activity change, negative = cytotoxicity: top concentration of the series differs between compounds
# Method in brief: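 qHTS format; HEK293 cells with NanoLuc/prosubstrate reagent, 37 C/5% CO2 for 5 h pre-dosing; compounds 23 nL in DMSO; luminescence at each time point reflects viable cells.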
# [7] = A CellTox Green Cytotoxicity Assay to monitor cytotoxicity in HEK293 cells - 16 hour (AID 1224888); note: nearly all actives have a fitted effect of over 35% in size; note: potency is the fitted concentration of half-maximal effect
# Method in brief: as §1
# [8] = qHTS RealTime-Glo MT Cell Viability Assay in HepG2 cells - 0 hour (AID 1224889); note: nearly all actives have a fitted effect of over 50% in size
# Method in brief: as §3
# [9] = A CellTox Green Cytotoxicity Assay to monitor cytotoxicity in HepG2 cells - 8 hour (AID 1224890); note: nearly all actives have a fitted effect of over 45% in size; note: potency is the fitted concentration of half-maximal effect
# Method in brief: as §2
# [10] = A CellTox Green Cytotoxicity Assay to monitor cytotoxicity in HEK293 cells - 8 hour (AID 1224884); note: nearly all actives have a fitted effect of over 35% in size; note: potency is the fitted concentration of half-maximal effect
# Method in brief: as §1
smiles,measurement,setting,value
Cc1cccc2n[nH]nc12,Potency,[1],inactive
same,Potency,[2],inactive
same,Potency,[3],inactive
same,Potency,[4],inactive
same,Potency,[5],inactive
same,Potency,[6],inactive
same,Potency,[7],inactive
same,Potency,[8],inactive
same,Potency,[9],inactive and 43.6 µM (active)
CCCCOCCOC(=O)c1ccccc1C(=O)OCCOCCCC,Potency,[1],inactive
same,Potency,[2],inactive
same,Potency,[3],inactive
same,Potency,[10],inactive
same,Potency,[5],inactive
same,Potency,[6],inactive
same,Potency,[7],inactive
same,Potency,[8],inactive
same,Potency,[9],inactive
CN1C(=O)c2ccc([N+](=O)[O-])cc2C1=O,Potency,[1],inactive
same,Potency,[2],inactive
same,Potency,[3],inactive
same,Potency,[10],inactive
same,Potency,[5],inactive
same,Potency,[6],inactive
same,Potency,[7],inactive
same,Potency,[8],inactive
same,Potency,[9],inactive
Cc1ccc(-c2cc(C(F)(F)F)nn2-c2ccc(S(N)(=O)=O)cc2)cc1,Potency,[1],49 µM (active) and inactive
same,Potency,[2],inactive
same,Potency,[3],48.8 µM (active) and 49 µM (active)
same,Potency,[4],48.8 µM (active) and 43.6 µM (active) and inactive
same,Potency,[5],38.7 µM (active) and 30.9 µM (active)
same,Potency,[6],43.5 µM (active) and 30.9 µM (active) and inactive
same,Potency,[7],inactive
same,Potency,[8],inactive
same,Potency,[9],54.9 µM (active)
CCCCC(CC)COC(=O)CC(C(=O)OCC(CC)CCCC)S(=O)(=O)O (stereo not given),Potency,[1],21.9 µM (active)
same,Potency,[2],inactive
same,Potency,[3],42 µM (active) and 43.6 µM (active)
same,Potency,[10],13.8 µM (active)
same,Potency,[7],19.5 µM (active)
same,Potency,[8],inactive
same,Potency,[9],inactive
COc1ccc(CCN(C)CCCC(C#N)(c2ccc(OC)c(OC)c2)C(C)C)cc1OC (stereo not given),Potency,[1],inactive
same,Potency,[2],inactive
same,Potency,[3],54.8 µM (active)
same,Potency,[10],inactive
same,Potency,[7],inactive
same,Potency,[9],inactive
Cc1cc(OCCOCC[N+](C)(C)Cc2ccccc2)ccc1C(C)(C)CC(C)(C)C,Potency,[1],21.7 µM (active) and 23.9 µM (active)
same,Potency,[2],inactive
same,Potency,[3],15.4 µM (active) and 9.52 µM (active)
same,Potency,[10],23.9 µM (active)
same,Potency,[5],12.2 µM (active) and 8.49 µM (active)
same,Potency,[7],38.7 µM (active) and 23.9 µM (active)
same,Potency,[8],inactive
same,Potency,[9],21.7 µM (active) and 21.3 µM (active)
Cc1ccc(S(=O)(=O)Oc2ccc(N=Nc3ccc(-c4ccc(N=Nc5c(O)ccc6cc(S(=O)(=O)O)cc(S(=O)(=O)O)c56)c(C)c4)cc3C)cc2)cc1,Potency,[1],inactive
same,Potency,[2],inactive
same,Potency,[3],inactive
same,Potency,[10],inactive
same,Potency,[5],inactive
same,Potency,[6],inactive
same,Potency,[7],inactive
same,Potency,[9],inactive
CC(C)(C)NCC(O)c1cc(O)cc(O)c1 (stereo not given),Potency,[1],inactive
same,Potency,[2],inactive
same,Potency,[3],inactive
same,Potency,[10],inactive
same,Potency,[5],inactive
same,Potency,[6],inactive
same,Potency,[7],inactive
same,Potency,[8],inactive
same,Potency,[9],inactive
Oc1ccc(Cl)cc1Cc1cc(Cl)ccc1O,Potency,[1],inactive
same,Potency,[2],inactive
same,Potency,[3],inactive
same,Potency,[10],inactive
same,Potency,[5],22.3 µM (active) and 43.6 µM (active)
same,Potency,[6],25 µM (active) and inactive
same,Potency,[7],inactive
same,Potency,[8],inactive
same,Potency,[9],inactive
CC(C)(C)NCC(O)COc1ccccc1OCC1CCCO1 (stereo not given),Potency,[1],inactive
same,Potency,[2],inactive
same,Potency,[3],inactive
same,Potency,[10],inactive
same,Potency,[5],inactive
same,Potency,[7],inactive
same,Potency,[8],inactive
same,Potency,[9],inactive
O=C(O)CCc1ccccc1,Potency,[1],inactive
same,Potency,[2],inactive
same,Potency,[3],inactive
same,Potency,[10],inactive
same,Potency,[5],inactive
same,Potency,[6],inactive
same,Potency,[7],inactive
same,Potency,[8],inactive
same,Potency,[9],inactive
NC(=Nc1ccccc1)Nc1ccccc1,Potency,[1],inactive
same,Potency,[2],inactive
same,Potency,[3],inactive
same,Potency,[10],inactive
same,Potency,[7],inactive
same,Potency,[8],inactive
same,Potency,[9],inactive
CC[C@]1(O)C[C@@H]2CN(CCc3c([nH]c4ccccc34)[C@@](C(=O)OC)(c3cc4c(cc3OC)N(C)[C@H]3[C@@](O)(C(=O)OC)[C@H](OC(C)=O)[C@]5(CC)C=CCN6CC[C@]43[C@@H]65)C2)C1,Potency,[1],inactive
same,Potency,[2],inactive
same,Potency,[3],inactive
same,Potency,[10],inactive
same,Potency,[5],4.3 nM (active)
same,Potency,[6],inactive
same,Potency,[7],inactive
same,Potency,[8],inactive
same,Potency,[9],inactive
O=c1n(CC2CO2)c(=O)n(CC2CO2)c(=O)n1CC1CO1 (stereo not given),Potency,[1],inactive
same,Potency,[2],inactive
same,Potency,[3],inactive
same,Potency,[4],inactive
same,Potency,[5],inactive
same,Potency,[6],inactive
same,Potency,[7],inactive
same,Potency,[8],inactive
same,Potency,[9],inactive
CCN(CC)C(=O)Nc1ccc(OCC(O)CNC(C)(C)C)c(C(C)=O)c1 (stereo not given),Potency,[1],inactive
same,Potency,[2],inactive
same,Potency,[3],inactive
same,Potency,[10],inactive
same,Potency,[5],inactive
same,Potency,[6],inactive
same,Potency,[7],inactive
same,Potency,[8],inactive
same,Potency,[9],inactive
CC1COc2c(N3CCN(C)CC3)c(F)cc3c(=O)c(C(=O)O)cn1c23 (stereo not given),Potency,[1],inactive
same,Potency,[2],inactive
same,Potency,[3],inactive
same,Potency,[7],inactive
same,Potency,[9],inactive
CC(C)CCOCc1ccccc1,Potency,[1],inactive
same,Potency,[2],inactive
same,Potency,[3],inactive
same,Potency,[5],inactive
same,Potency,[7],inactive
same,Potency,[8],inactive
same,Potency,[9],inactive
O=C(Nc1ccccc1SSc1ccccc1NC(=O)c1ccccc1)c1ccccc1,Potency,[2],inactive
same,Potency,[3],49 µM (active)
same,Potency,[10],inactive
same,Potency,[4],inactive
same,Potency,[7],inactive
same,Potency,[8],inactive
same,Potency,[9],inactive
CC(=O)C1=C(C)[C@@H]2C[C@@]3(C1)[C@H](C)CC[C@H]3C2(C)C,Potency,[1],36.2 µM (active) and inactive
same,Potency,[2],inactive
same,Potency,[3],inactive
same,Potency,[5],inactive
same,Potency,[6],inactive
same,Potency,[7],inactive
same,Potency,[8],inactive
same,Potency,[9],inactive
CCC(C)(C)C(=O)O[C@H]1C[C@@H](C)C=C2C=C[C@H](C)[C@H](CC[C@@H]3C[C@@H](O)CC(=O)O3)[C@H]21,Potency,[1],inactive
same,Potency,[2],inactive
same,Potency,[3],38.9 µM (active) and 9.52 µM (active)
same,Potency,[7],inactive
same,Potency,[9],inactive
CC(C)CCCCCCc1ccc(O)cc1,Potency,[1],22.3 µM (active) and 38.9 µM (active)
same,Potency,[2],inactive
same,Potency,[3],19.8 µM (active) and 43.6 µM (active)
same,Potency,[5],4440 nM (active)
same,Potency,[7],39.6 µM (active) and 38.9 µM (active)
same,Potency,[8],inactive
same,Potency,[9],25 µM (active) and 43.6 µM (active)
CCCCCCCCCCCCCCCCCl,cytotoxicity increase,[1],8.79% [at 15.8 µM] (inactive)
same,cytotoxicity,[2],7.68% [at 15.8 µM] (inactive)
same,cytotoxicity increase,[3],1.23% [at 15.8 µM] (inactive)
same,"activity change, negative = cytotoxicity",[5],0.956% [at 15.8 µM] (inactive)
same,"activity change, negative = cytotoxicity",[6],1.34% [at 15.8 µM] (inactive)
same,activity change,[7],"5.27% [at 15.8 µM, stronger effect = higher value] (inactive)"
same,"activity change, negative = cytotoxicity",[8],-0.916% [at 15.8 µM] (inactive)
same,cytotoxicity increase,[9],3.53% [at 15.8 µM] (inactive)
c1cc(C(c2ccc(OCC3CO3)cc2)C(c2ccc(OCC3CO3)cc2)c2ccc(OCC3CO3)cc2)ccc1OCC1CO1 (stereo not given),Potency,[1],inactive
same,Potency,[2],inactive
same,Potency,[3],inactive
same,Potency,[4],inactive
same,Potency,[5],inactive
same,Potency,[6],inactive
same,Potency,[7],inactive
same,Potency,[8],inactive
same,Potency,[9],inactive
